Assay results published in PubChem BioAssay.
The source made the active and inactive calls. Unless noted, the rule behind the calls is not given here.

Key:
[1] = anti-His antibody binders, primary screen, artefact control for SMM control protein annotation, biochemical, small-molecule microarray, 635 nm fluorescence (AID 1128); conditions: anti-His Alexa647 antibody binding, higher = more signal;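 note: score merges feature fluorescence with signal-to-noise for each printed compound spot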
[2] = tested on: Human papillomavirus type 1a E7 protein (residues 1-88); experiment: HPV1a E7 small-molecule binders, primary screen, biochemical, small-molecule microarray, residues 1-88, 635 nm (AID 1129); conditions: small-molecule microarray binding, fluorescence 635 nm; higher = more signal
[3] = biological target: Focal adhesion kinase 1 (Homo sapiens) (UniProt Q05397); experiment: small-molecule microarray binders of FAK, primary screen, biochemical, 635/667 nm fluorescence, BSA, DTT (AID 1130); conditions: PTK2 binding, 635 nm fluorescence, higher = more signal;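 note: composite of spot emission at 667 nm and signal to noise over triplicate slides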
[4] = tested on: Fibrinogen (Alexa647-labelled); experiment: fibrinogen binders on compound microarrays, profiling panel, artefact control for SMM control-protein annotation, biochemical, small-molecule microarray, 635/667 nm fluorescence (AID 1131); conditions: fibrinogen-A647 binding fluorescence, higher = more signal;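 note: z-score merges 667 nm fluorescence with per-spot signal-to-noise over triplicate slides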
[5] = biological target: Follistatin (Homo sapiens) (UniProt P19883); experiment: follistatin binders on small-molecule microarrays, primary screen, biochemical, small-molecule microarray, 635/667 nm fluorescence (AID 1132); conditions: FST binding, 635 nm fluorescence, higher = more signal
[6] = biological target: Fibroblast growth factor 2 (Homo sapiens) (UniProt P09038); experiment: FGF2 binders on small-molecule microarrays, primary screen, biochemical, small-molecule microarray, 635/667 nm fluorescence (AID 1133); conditions: small-molecule microarray binding, FGF2, fluorescence 635/667; higher = more signal
[7] = mitochondrial membrane potential change in A549 cells, profiling panel, cell-based, JC-1 fluorescence, basal, 24 h, 100 nL (AID 1138); conditions: higher = more signal;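 note: A549 lung adenocarcinoma cells under basal conditions with no added stimulus; test concentration not given here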
Lefty1 = Lefty1 binders on small-molecule microarrays, primary screen, biochemical, small-molecule microarray, 635/667 nm fluorescence (AID 1139); conditions: small-molecule microarray binding, fluorescence 635/667; higher = more signal
[8] = tested on: wheat germ agglutinin (Triticum aestivum), Alexa647-labelled; experiment: wheat germ agglutinin binders on compound microarrays, profiling panel, artefact control for SMM control-protein annotation, biochemical, small-molecule microarray, 635/667 nm fluorescence (AID 1140); conditions: WGA-A647 binding, 635 nm fluorescence, higher = more signal;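 note: score merges 667 nm feature emission with signal to noise over triplicate slides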
[9] = biological target: Luciferin 4-monooxygenase (Photinus pyralis) (UniProt P08659); experiment: firefly luciferase enzyme inhibitors, primary screen, biochemical, luminescence, purified enzyme, 2006 set (AID 1141); conditions: SteadyGlo luminescence, 30 min, higher = more signal, called active from +8 up or from −8 down;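 note: cell-free assay with purified firefly luciferase at 100 ng per well in PBS; test concentration not given here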
[10] = tested on: Wnt5a (protein binding on small-molecule microarray); experiment: Wnt5a binders on small-molecule microarray, primary screen, biophysical, 635/667 nm fluorescence (AID 1142); conditions: 635 nm fluorescence, higher = more signal;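 note: fluorescence read at 667 nm with signal to noise per printed feature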
[11] = cell viability in Huh7 cells, primary screen, cytotoxicity control for HCV replication inhibitor project, CellTiter-Glo luminescence, basal, 48 h (AID 1143); conditions: Huh7 HCV replicon, higher = more signal, called active from +8 up or from −8 down;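 note: Huh7 hepatoma cells carrying a hepatitis C replication reporter with no stimulus; test concentration not given here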
[12] = P. aeruginosa biofilm formation inhibitors, primary screen, PAO1 strain, BacTiter-Glo luminescence, LB-PBS (AID 1144); conditions: 12 h, higher = more signal
[13] = CREB reporter modulators without forskolin, primary screen, cell-based, PC12, CRE-LacZ reporter, unstimulated (AID 1145); conditions: no forskolin, luminescence, 4.5 h, higher = more signal, called active from +8 up or from −8 down
[14] = CREB reporter modulators under forskolin, primary screen, cell-based, PC12, CRE-LacZ reporter, forskolin-stimulated (AID 1146); conditions: luminescence, 4.5 h, higher = more signal, called active from +8 up or from −8 down;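 note: PC12 cells with 6xCRE LacZ reporter stimulated by forskolin 10 µM; beta-galactosidase reporter signal reflecting CREB driven transcription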
[15] = biological target: Streptavidin (Streptomyces avidinii) (UniProt P22629); experiment: streptavidin binders on small-molecule microarray, primary screen, artefact control for SMM compound annotation, biophysical, 635/667 nm fluorescence (AID 1147); conditions: streptavidin binding, higher = more signal;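 note: signal reflects streptavidin binding to arrayed compounds as a control protein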
[16] = small-molecule binders of probe aInhba, primary screen, biochemical, small-molecule microarray, 635/667 nm fluorescence (AID 1148); conditions: higher = more signal;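 note: score merges 667nm spot fluorescence with signal-to-noise for antibody binding to printed compounds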
Torsin-1A (Homo sapiens) [17] = biological target: Torsin-1A (Homo sapiens) (UniProt O14656); experiment: torsin A binders from cell lysate, primary screen, small-molecule microarray, wild-type, 635/667 nm (AID 1149); conditions: COS7 hTOR1A-WT lysate, 635 nm fluorescence, higher = more signal
Torsin-1A (Homo sapiens) [18] = biological target: Torsin-1A (Homo sapiens) (UniProt O14656); experiment: small-molecule binders of mutant TOR1A in lysate, primary screen, cell lysate, small-molecule microarray, COS7 lysate, 635/667 nm fluorescence (AID 1150); conditions: COS7 hTOR1A mutant lysate, 635 nm fluorescence, higher = more signal;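 note: score pools 667 nm emission and signal to noise measuring lysate protein binding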
[19] = tested on: Sonic hedgehog protein (Shh); experiment: small-molecule binders of Shh protein, primary screen, biochemical, small-molecule microarray, 635/667 nm fluorescence (AID 1151); conditions: small-molecule microarray binding, 635 nm fluorescence; higher = more signal;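 note: Shh protein binding to compounds spotted on small-molecule microarray slides; score combines spot fluorescence intensity with signal-to-noise across triplicate slides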

Follistatin (Homo sapiens), sequence (P19883 whole entry, looked up): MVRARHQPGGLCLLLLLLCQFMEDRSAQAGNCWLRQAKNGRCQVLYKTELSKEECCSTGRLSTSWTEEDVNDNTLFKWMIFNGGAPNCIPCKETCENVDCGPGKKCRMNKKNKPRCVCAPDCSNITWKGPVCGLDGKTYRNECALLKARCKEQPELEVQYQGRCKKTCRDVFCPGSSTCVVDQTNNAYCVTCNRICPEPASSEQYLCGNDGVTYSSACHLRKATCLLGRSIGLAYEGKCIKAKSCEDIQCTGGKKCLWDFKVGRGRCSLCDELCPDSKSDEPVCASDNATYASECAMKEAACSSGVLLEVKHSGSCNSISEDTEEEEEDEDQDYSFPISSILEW
Streptavidin (Streptomyces avidinii), sequence (P22629 whole entry, looked up): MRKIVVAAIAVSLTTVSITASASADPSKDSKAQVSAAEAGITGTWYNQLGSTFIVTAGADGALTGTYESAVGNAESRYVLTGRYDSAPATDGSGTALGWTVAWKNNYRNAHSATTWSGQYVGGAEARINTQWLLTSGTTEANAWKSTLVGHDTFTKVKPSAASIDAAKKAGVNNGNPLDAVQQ
Torsin-1A (Homo sapiens), sequence (O14656 whole entry, looked up): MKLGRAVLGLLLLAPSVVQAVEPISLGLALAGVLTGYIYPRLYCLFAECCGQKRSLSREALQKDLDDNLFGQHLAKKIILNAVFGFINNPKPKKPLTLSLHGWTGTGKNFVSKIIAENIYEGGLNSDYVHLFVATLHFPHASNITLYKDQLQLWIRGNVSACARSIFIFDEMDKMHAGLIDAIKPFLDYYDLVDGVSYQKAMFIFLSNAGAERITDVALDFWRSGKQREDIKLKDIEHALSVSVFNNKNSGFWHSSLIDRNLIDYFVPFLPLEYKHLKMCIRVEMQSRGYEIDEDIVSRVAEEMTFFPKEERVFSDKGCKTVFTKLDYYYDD
Fibroblast growth factor 2 (Homo sapiens), sequence (P09038 whole entry, looked up): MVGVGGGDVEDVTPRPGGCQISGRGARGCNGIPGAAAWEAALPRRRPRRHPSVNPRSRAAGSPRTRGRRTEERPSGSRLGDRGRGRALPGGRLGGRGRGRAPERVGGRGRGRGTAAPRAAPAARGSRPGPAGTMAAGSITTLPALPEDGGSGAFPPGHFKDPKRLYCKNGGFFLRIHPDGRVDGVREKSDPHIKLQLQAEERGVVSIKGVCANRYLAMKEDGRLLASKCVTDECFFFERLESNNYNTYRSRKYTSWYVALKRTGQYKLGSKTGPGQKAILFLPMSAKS
Focal adhesion kinase 1 (Homo sapiens), sequence (Q05397 whole entry, looked up): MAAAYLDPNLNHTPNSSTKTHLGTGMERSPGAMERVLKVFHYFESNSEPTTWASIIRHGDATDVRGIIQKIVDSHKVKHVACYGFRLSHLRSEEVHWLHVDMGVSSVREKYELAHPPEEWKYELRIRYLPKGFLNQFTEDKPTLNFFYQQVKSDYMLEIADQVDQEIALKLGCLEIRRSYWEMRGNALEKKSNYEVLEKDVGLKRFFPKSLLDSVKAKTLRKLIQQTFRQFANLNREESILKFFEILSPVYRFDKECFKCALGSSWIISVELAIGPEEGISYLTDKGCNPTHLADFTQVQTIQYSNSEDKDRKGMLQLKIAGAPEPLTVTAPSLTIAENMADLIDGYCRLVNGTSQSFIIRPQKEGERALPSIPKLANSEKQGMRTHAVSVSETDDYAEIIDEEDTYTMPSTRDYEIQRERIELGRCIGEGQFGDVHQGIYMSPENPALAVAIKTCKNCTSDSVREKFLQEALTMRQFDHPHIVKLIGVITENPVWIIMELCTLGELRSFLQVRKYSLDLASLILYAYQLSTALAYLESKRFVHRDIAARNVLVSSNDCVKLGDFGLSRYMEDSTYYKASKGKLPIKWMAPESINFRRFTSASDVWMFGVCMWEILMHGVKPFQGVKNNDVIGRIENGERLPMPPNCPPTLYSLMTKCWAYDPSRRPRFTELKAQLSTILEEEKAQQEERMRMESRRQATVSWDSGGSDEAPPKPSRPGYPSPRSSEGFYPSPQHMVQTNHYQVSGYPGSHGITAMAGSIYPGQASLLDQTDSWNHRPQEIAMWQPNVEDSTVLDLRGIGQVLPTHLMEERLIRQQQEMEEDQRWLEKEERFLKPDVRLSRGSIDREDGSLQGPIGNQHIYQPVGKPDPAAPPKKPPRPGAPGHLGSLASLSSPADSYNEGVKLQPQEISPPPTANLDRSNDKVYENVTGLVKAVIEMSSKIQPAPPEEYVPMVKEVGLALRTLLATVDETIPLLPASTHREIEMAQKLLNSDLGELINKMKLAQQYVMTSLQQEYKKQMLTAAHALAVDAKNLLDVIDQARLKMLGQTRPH
Luciferin 4-monooxygenase (Photinus pyralis), sequence (P08659 whole entry, looked up): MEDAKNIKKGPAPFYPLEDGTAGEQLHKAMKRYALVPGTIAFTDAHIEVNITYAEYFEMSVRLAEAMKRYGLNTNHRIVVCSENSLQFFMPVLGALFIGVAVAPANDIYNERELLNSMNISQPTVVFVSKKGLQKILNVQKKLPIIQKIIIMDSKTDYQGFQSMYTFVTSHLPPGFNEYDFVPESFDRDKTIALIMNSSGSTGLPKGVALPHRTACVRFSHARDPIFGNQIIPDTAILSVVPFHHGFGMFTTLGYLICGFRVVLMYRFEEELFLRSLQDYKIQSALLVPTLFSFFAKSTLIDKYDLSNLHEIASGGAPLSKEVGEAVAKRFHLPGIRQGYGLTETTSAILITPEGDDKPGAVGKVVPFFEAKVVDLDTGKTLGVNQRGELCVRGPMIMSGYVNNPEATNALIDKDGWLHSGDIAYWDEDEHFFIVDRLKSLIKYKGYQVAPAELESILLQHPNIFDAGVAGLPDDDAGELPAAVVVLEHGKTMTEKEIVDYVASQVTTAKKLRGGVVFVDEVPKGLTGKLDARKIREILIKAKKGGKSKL

SMILES	composite z-score [1]	composite z-score [2]	composite z-score [3]	composite z-score [4]	composite z-score [5]	composite z-score [6]	z-score [7]	composite z-score (Lefty1)	composite z-score [8]	z-score [9]	composite z-score [10]	z-score [11]	z-score [12]	z-score [13]	z-score [14]	composite z-score [15]	composite z-score [16]	composite z-score (Torsin-1A (Homo sapiens) [17])	composite z-score (Torsin-1A (Homo sapiens) [18])	composite z-score [19]
C=C(CCCC)C(=O)CC[C@@H](OC(=O)c1cccnc1)c1ccc(OCCO)cc1	0.0583	0.581	-0.471	-0.0496	1.47	1.56	0.335	1.57	0.363	-3.15 (inactive)	1.08	-2.32 (inactive)	0.383 (inactive)	11.5 (active)	1.62 (inactive)	-0.444	0.0857	1.12	0.507	2.35
CCOC(=O)C1=CCC(c2ccco2)N(S(=O)(=O)c2ccc(C)cc2)C1 (stereo not given)	1.1	1.2	0.841	0.965	1.1	0.377	-0.664	0.851	0.832	-1.58 (inactive)	0.45	-2.95 (inactive)	-1.65 (inactive)	-0.0228 (inactive)	0.887 (inactive)	1.64	0.0841	0.55	1.24	0.409
C=CCC(OC(C)=O)[C@@H]1[C@@H](N(Cc2ccc(-c3ccccc3)cc2)C(=O)c2ccc(C)cc2)c2cc(OCCCO)ccc2N1C(=O)Cc1ccc2ccccc2c1 (stereo not given in full)	0.0102	-0.823	-0.0958	0.0701	0.37	-0.154	3.13	0.293	0.0607	-2.19 (inactive)	-0.0632	-0.889 (inactive)	-0.0727 (inactive)	1.66 (inactive)	-0.515 (inactive)	0.129	-0.0986	0.0508	-0.577	1
COc1cc2c(cc1O)C(c1ccc(CN3CCCC3)cc1)N(C)CC2 (stereo not given)	-1.52	-2.03	-0.489	0.109	-0.843	-0.324	0.563	-1.17	0.434	-0.831 (inactive)	-0.0821	-0.383 (inactive)	0.374 (inactive)	-0.231 (inactive)	-0.0347 (inactive)	-0.317	-0.237	-0.508	0.081	-0.0838
CC(C)OC(=O)CC(=O)CC(O)c1ccc([N+](=O)[O-])cc1 (stereo not given)	0.42	0.304	-0.0134	-0.434	-0.134	-0.404	0.276	-0.006	0.518	0.419 (inactive)	0.0008	-0.824 (inactive)	0.402 (inactive)	1.03 (inactive)	1.59 (inactive)	-0.402	-0.0044	0.913	0.113	-0.514
